BAZ2B block = inhibitors of human BAZ2B bromodomain; AlphaScreen BAZ2B-H3K14Ac peptide displacement; Potency, µM (highest dose often 114 µM), without a hit: at the highest dose activity change, negative = inhibition, usual class: inhibitors; actives 4.4% (n = 360,000); further: on the % scale 0 is the no-effect control and ±100 the full control effect; nearly all actives have a fitted effect of over 60% in size
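Multi-concentration screen (max 110 uM) measuring displacement of acetylated histone H3 peptide from BAZ2B by AlphaScreen, using 50 nM protein, 50 nM peptide and 10 ug/mL streptavidin donor plus Ni-chelate acceptor beads.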
HP1b binding inh = HP1-beta chromodomain-methylated histone interaction inhibition. P83916. AlphaScreen HP1-beta / biotin-H3K9me3 peptide binding. Potency, µM (titrated, usually from 114 µM), for the others: top-dose activity change, negative = inhibition, hits mostly inhibitors. actives 0.56% (n = 390,000). AID 540317; further: nearly all actives have a fitted effect of over 70% in size
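Compound inhibition of the preformed complex between 50 nM HP1-beta and 50 nM biotinylated H3K9me3 peptide was read by AlphaScreen. Buffer was PBS pH 7.4 with 0.01% Tween-20. Incubations ran 30 min at room temperature, with 10 ug/mL donor/acceptor beads.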
JMJD2A Tudor = blocks the human JMJD2A Tudor domain | AlphaScreen JMJD2A-Tudor / H3K4me3 peptide binding | Potency, µM (top dose mostly 114 µM), for the others: top-dose activity change, negative = inhibition, most hits filed as inhibitors | actives 4.4% (n = 390,000); further: on the % scale 0 is the no-effect control and ±100 the full control effect; nearly all actives have a fitted effect of over 50% in size
Sfp inh = Sfp phosphopantetheinyl transferase inhibition; Q9F4F7; Biochemical Sfp PPTase activity, qHTS; Potency, µM, for the others: largest response in the series, negative = inhibition, most hits filed as inhibitors; actives 3.5% (n = 310,000); AID 1490;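 further: the enzyme is Sfp with the accession as filed and its product quenches rhodamine fluorescence; 0% = enzyme reaction without inhibitor and -100% = no enzyme wells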
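Sfp 15 nM + cpd, 15 min RT; start w/ rhodamine-CoA 5 uM, BHQ-2-YbbR 12.5 uM (final); 50 mM Hepes pH 7.6, 10 mM MgCl2, 0.01% NP-40, 0.01% BSA; read 525/598 nm at 0 and 30 min.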
G9a inh = G9a (human) methyltransferase inhibition; Q96KQ7; G9a H3K9 monomethylation, AlphaScreen, 2 h; Potency, µM (highest dose often 102 µM), for the others: at the highest dose activity, negative = inhibition, hits mostly inhibitors; actives 8.8% (n = 350,000); AID 504332; further: on the % scale 0 is the no-effect control and ±100 the full control effect; nearly all actives have a fitted effect of over 75% in size
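Chemiluminescent proximity detection of H3K9 monomethylation, read after 10 min bead incubation in the dark. Reaction: 20 nM G9a, 500 nM biotin-H3K9 peptide, 20 uM SAM cofactor, 2 h, room temperature, following 15 min enzyme-compound preincubation.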
L3MBTL1 inh-1 = blocks human L3MBTL1 | Q9Y468 | AlphaScreen L3MBTL1–H3K9me1 peptide binding | Potency, µM (doses to about 57.1 µM), for inactives: at the highest dose activity, negative = inhibition, most hits filed as inhibitors | actives 0.66% (n = 230,000) | AID 485360; further: on the % scale 0 is the no-effect control and ±100 the full control effect; nearly all actives have a fitted effect of over 60% in size
Target sequence (Q9Y468 whole entry, looked up): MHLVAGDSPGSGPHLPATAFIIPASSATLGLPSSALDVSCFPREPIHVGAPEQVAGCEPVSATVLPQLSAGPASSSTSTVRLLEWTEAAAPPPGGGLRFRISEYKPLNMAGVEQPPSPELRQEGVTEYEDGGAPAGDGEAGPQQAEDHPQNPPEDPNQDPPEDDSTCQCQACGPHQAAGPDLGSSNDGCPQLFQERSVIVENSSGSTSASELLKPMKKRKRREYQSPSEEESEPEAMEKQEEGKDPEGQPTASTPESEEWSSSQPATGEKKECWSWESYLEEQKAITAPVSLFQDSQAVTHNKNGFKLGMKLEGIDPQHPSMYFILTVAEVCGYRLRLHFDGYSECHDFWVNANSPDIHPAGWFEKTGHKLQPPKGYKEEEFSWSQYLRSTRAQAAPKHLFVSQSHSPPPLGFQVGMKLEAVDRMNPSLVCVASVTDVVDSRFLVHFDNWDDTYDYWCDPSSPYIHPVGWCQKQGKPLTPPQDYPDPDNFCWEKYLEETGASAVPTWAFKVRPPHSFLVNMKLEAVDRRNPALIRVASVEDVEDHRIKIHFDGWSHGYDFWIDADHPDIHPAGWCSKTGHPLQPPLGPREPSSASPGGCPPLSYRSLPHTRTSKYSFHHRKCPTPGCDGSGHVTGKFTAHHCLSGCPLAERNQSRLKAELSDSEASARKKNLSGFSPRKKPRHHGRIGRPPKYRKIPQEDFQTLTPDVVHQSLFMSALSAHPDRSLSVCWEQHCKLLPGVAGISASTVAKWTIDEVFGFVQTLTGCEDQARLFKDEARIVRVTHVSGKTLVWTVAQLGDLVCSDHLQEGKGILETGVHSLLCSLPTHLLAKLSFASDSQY
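L3MBTL1 (50 nM) pre-complexed 30 min with biotinylated H3(1-15)K9me1 peptide (75 nM), then compounds added for 30 min at room temperature; AlphaScreen streptavidin donor/nickel chelate acceptor beads (10 ug/mL final) read after 30 min dark incubation.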
L3MBTL1 inh-2 = validation of human L3MBTL1 methyl-lysine binding inhibitors; actives 91% (n = 500); L3MBTL1 methyl-lysine binding inhibition, biochemical qHTS; Potency, µM, actives largely listed as inhibitors; shares compounds with L3MBTL1 inh-1; further: nearly all actives have a fitted effect of over 70% in size
AlphaScreen ctr2 = interferes with AlphaScreen signal in L3MBTL1 counterscreen. shares compounds with L3MBTL1 inh-1. AlphaScreen counterscreen, signal inhibition. Potency, µM (doses to about 57.1 µM), without a hit: at the top dose activity change, negative = inhibition, hits mostly inhibitors. AID 602224. 500 tested, under 10 active; further: 0% is about no effect
Starred values were filed as active, the others as inactive; ? = inconclusive; . = no result shown; ! = repeats disagree; [ ] = dose if it differs, or a comment. Sampled rows, rich in hits. Any-hit rate of the full collection: about 12%. The call rests on the fitted dose curve; in most records, active means well fitted curve in the direction sought with a large enough effect; inconclusive means small, poorly fitted or top-dose-only effect, or another doubt; inactive means no such curve, though single readings can be large; an effect the other way counts as inactive or inconclusive. Potency means the concentration at half of the fitted maximal effect.

SMILES | BAZ2B block | HP1b binding inh | JMJD2A Tudor | Sfp inh | G9a inh | L3MBTL1 inh-1 | L3MBTL1 inh-2 | AlphaScreen ctr2
O=C1C2C3C=CC(CC3)C2C(=O)N1c1nccs1 (stereo not drawn) | 45µM* | -40% | 50µM* | -14% | -19%[59 µM] | 25µM* | 27* | 6%
O=C(O)CCCCCn1c(SCC(=O)c2ccc(O)c(O)c2)nc2ccsc2c1=O | ? | -2% | ? | -13% | 79µM* | 32µM* | 3* | -1%
COc1cc(NC(=O)c2nnn(CC(=O)Nc3ccccc3)c2N)cc(OC)c1 | 8%[57.1 µM] | 18% | 4% | . | 4%[59 µM] | . | . | .
S=C1SCN(Cc2ccccn2)CN1Cc1ccco1 | 18µM* | -31% | 6.3µM* | 10µM* | 2.2µM* | 28µM* | 27* | 4%
O=C(Nc1ccc(CN2CCCCC2)cc1)c1c(F)c(F)c(F)c(F)c1F | -16% | 4% | -9% | 13% | 25%[12.7 µM] | -6% | . | .
CC(=O)c1ccc(NC(=O)CC2Nc3cccc4cccc(c34)NC2=O)cc1 (stereo not drawn) | ? | -9% | ? | 50µM* | ? | 3.5µM* | 27* | ?
COC(=O)c1ccccc1NC(=O)CCS(=O)(=O)c1ccc(Br)cc1 | 2µM* | 3.2µM* | 4µM* | 1% | 2.2µM* | 8.9µM* | 2.7* | 4%
C/C(=N\NC(=O)c1cccc(O)c1)c1cccc(NC(=O)c2ccc(F)cc2)c1 | -26% | 32% | -13% | 13% | 7% | . | . | .
CCOc1ccc2ncc3c(-c4ccccc4)nn(CC(=O)Nc4cccc(F)c4)c3c2c1 | -10% | 42% | -7% | . | 6%[59 µM] | . | . | .
O=C(NC1CC1)C1CCN(S(=O)(=O)c2cc([N+](=O)[O-])ccc2Cl)CC1 | 32µM* | 7% | 8.9µM* | . | ? | 7.9µM* | 3* | 7%
CCCCN(C(=O)CSc1nnnn1C)c1c(N)n(Cc2ccccc2)c(=O)[nH]c1=O | -17% | 6% | -5% | 17% | 13% | . | . | .
CC(=O)c1c(COC(=O)c2ccncc2)nc2ccccc2[n+]1[O-] | 40µM* | 10% | -2% | 11% | 1µM* | 35µM* | ? | -1%
Cc1ccc2c(CC(=O)OCC(=O)N(CC(C)C)c3c(N)n(Cc4ccccc4)c(=O)[nH]c3=O)coc2c1 | ? | -9% | ? | . | ? | 32µM* | 21* | 9%
O=C(Nc1nnc(Cc2ccc([N+](=O)[O-])cc2)s1)c1ccc2c(c1)OCO2 | -13% | 23% | -4% | 20% | -7%[12.7 µM] | . | . | .
CCOc1ccc(C(=S)N2CCOCC2)cc1OC | -3% | -15% | -8% | -13% | ? | -4% | . | .
Cc1ccc(CN(C(=O)c2ccco2)C(C(=O)NC2CCCC2)c2cccnc2)cc1 (stereo not drawn) | -16% | 7% | -10% | 18% | 4% | 2% | . | .
O=C(O)CCC(=O)Nc1ccc(-c2csc(Nc3cccc4ccccc34)n2)cc1 | -33% | 10% | -33% | . | 3%[12.7 µM] | -7% | . | .
C=CCn1c(SCC(=O)c2ccc(O)c(O)c2)nnc1-c1cccnc1 | 35µM* | 25µM* | -23%[11.4 µM] | ? | . | 6.3µM* | 3* | ?
O=C(CSc1nc(-c2ccccc2)nc2c1Cc1ccccc1O2)Nc1ccc(C(=O)O)cc1 | 13µM* | 32µM* | 10µM* | 79µM* | -4% | 10µM* | 6* | ?
COC(=O)\C(C(C)=O)=C(/C=C/C=C/N(C)C)N(C)C | 35µM* | -5% | ? | 2% | ? | 14µM* | 6.7* | 19%
CC1CCN(Cc2c(O)ccc3c2O/C(=C\c2ccco2)C3=O)CC1 | 50µM* | 15% | -27% | ? | 5.6µM* | 10µM* | 27* | -2%
CCCCCC(=O)N/N=C(\C)c1ccccn1 | -33% | 43% | -19% | ? | ? | 5% | . | .
C=CCn1c(C)cc(C(=O)Cn2ncc(Cl)c(Cl)c2=O)c1C | ? | -3% | -28% | -6% | 4%[59 µM] | 14µM* | ? | 0%
CCCCC1(C)OC(=O)C(=Cc2ccc(-c3ccc(Cl)c(C(=O)O)c3)o2)C(=O)O1 (stereo not drawn) | -32% | 28% | -7% | 45µM* | . | 7.9µM* | 13* | 1%
Cc1oc(-c2ccc(F)cc2)cc1-c1nn2c(-c3ccoc3C)nnc2s1 | 35µM* | ? | 89µM* | 40µM* | ? | 18µM* | 6* | 6%
SMILES | BAZ2B block | HP1b binding inh | JMJD2A Tudor | Sfp inh | G9a inh | L3MBTL1 inh-1 | L3MBTL1 inh-2 | AlphaScreen ctr2
Clc1nc(-c2cccnc2)nc2scc(-c3ccccc3)c12 | 15% | 77% | 19% | -48% | 41%[59 µM] | 16% | . | .
CCCCC/C=C\C/C=C\C/C=C\CCCCC(=O)NC(C)C(=O)O (stereo not drawn) | . | . | . | 6% | . | . | . | .
CC(/C=C\c1cccnc1)=C/C(=O)O | 50µM*! | -5% | 56µM*! | -10% | -27%[59 µM] | 28µM* | 27* | 0%
COc1ccc(Sc2ccc(/C=C3\C(=O)NN(c4ccccc4)C3=O)o2)cc1 | 8.9µM* | -26% | ? | -13% | 10µM* | 28µM* | 21* | ?
Cc1ccnc2nc(NC(=O)c3ccccc3Cl)nn12 | 0% | 15% | -19% | . | 7%[59 µM] | . | . | .
Cc1ccc(C)n1-c1sc2c(c1C#N)CCCC2 | 5% | -2% | -13% | -4% | -6%[59 µM] | -9% | . | .
Cc1ccc(N2NC(=O)/C(=C/c3ccc(-c4ccc(Cl)c(C(=O)O)c4)o3)C2=O)cc1 | ? | -7% | ? | 0% | 45µM* | 28µM* | 11* | -2%
COc1ccc(C2CC(=O)Nc3ccccc3S2(=O)=O)cc1OC (stereo not drawn) | 24% | 2% | -18% | -10% | -5%[2.33 µM] | 11µM* | ? | 1%
CCCCCc1cc(=O)[nH]c(=S)[nH]1 | -14% | 51% | 8% | -5% | ? | . | . | .
O=C(Cc1ccc(F)cc1)Nc1ccc(F)c([N+](=O)[O-])c1 | -8% | 17% | -4% | 11% | -1% | 2% | . | .
CCC(c1nnnn1C1CCCC1)N1CCN(c2ccccc2F)CC1 (stereo not drawn) | -29% | 42% | -5% | -4% | -36%[12.7 µM] | . | . | .
O=[N+]([O-])c1cc(F)c2cccnc2c1O | 11µM* | 11% | 10µM* | ? | 8.9µM* | 13µM* | 6* | -60%
O=C(CSc1nnc(-c2ccc(C(F)(F)F)cn2)o1)Nc1ccccc1Cl | 18µM* | 50% | 20µM* | 71µM* | 25% | 32µM* | 21* | 1%
Cc1ccc(-c2cc(C(=O)Nc3ccccc3C(N)=O)c3ccccc3n2)o1 | . | 0% | -36% | . | . | . | . | .

High-throughput results deposited in PubChem BioAssay by National Center for Advancing Translational Sciences (NCATS).
